Screening results from PubChem.
This is a sample that favours compounds with a hit; in the whole collection about 10% have one here.
GPT2 inhibitor – Primary qHTS assay for inhibitors of Glutamate pyruvate transaminase 2 (GPT2); 0.25% of 100,000 active; Potency, µM (doses to about 57.7 µM), actives largely listed as inhibitors; Recombinant GPT2, coupled pyruvate oxidase/HRP Amplex Red fluorescence; also: nearly all actives have a fitted effect of over 60% in size
Target sequence (Q8TD30 whole entry, looked up): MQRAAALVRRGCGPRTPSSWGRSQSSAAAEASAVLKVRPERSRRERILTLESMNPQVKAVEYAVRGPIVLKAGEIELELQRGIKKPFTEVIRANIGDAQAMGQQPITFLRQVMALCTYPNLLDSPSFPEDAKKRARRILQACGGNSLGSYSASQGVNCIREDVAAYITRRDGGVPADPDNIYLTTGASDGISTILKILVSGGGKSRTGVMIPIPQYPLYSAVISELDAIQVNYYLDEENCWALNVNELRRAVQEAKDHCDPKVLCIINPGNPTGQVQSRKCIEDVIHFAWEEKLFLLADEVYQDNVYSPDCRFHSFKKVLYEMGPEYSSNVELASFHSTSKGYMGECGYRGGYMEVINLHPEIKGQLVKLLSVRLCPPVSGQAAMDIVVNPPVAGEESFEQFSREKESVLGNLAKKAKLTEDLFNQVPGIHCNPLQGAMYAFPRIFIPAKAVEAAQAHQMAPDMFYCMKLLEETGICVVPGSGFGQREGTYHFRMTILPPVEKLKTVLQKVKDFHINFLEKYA
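Recombinant GPT2 (10ng/uL) with 250uM a-KG and 2mM L-alanine, 30 min at room temperature, in HEPES pH 7.5 buffer. Pyruvate detected by pyruvate oxidase/HRP/Amplex Red fluorescence after 30 min in the dark; AOA (50uM) as positive control.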
HEK cytotox – Cytotoxic Profiling in HEK 293 Cell Line of Diverse Libraries Using Quantitative High-Throughput Screening. HEK 293 viability, ATP luminescence (CellTiter-Glo), 48-72 h. Potency, µM (series often up to 115 µM), hits mostly inhibitors. 6.6% of 94,000 active; also: nearly all actives have a fitted effect of over 60% in size
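Cytotoxicity was scored by loss of ATP-coupled luminescence (CellTiter-Glo) in HEK 293 cells. Compound treatment ran 48 or 72 hr at 37 degree Celsius, 5% CO2, 95% humidity.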
hNpr1 antagonist – Natriuretic polypeptide receptor (hNpr1) antagonism - Primary qHTS; HEK293 hNpr1 GloSensor cGMP, ANP-stimulated luminescence; Atrial natriuretic peptide receptor 1 (Homo sapiens), P16066; Potency, µM (highest dose often 46.3 µM), actives largely listed as inhibitors; AID 1347048, 2019; 1.6% of 76,000 active; calls by dose curve; also: nearly all actives have a fitted effect of over 60% in size
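Compound pre-incubated 30 min at room temperature on GloSensor-loaded HEK293 cells stably carrying hNpr1 and the pGS-40F cGMP biosensor. Stimulation uses hNppA at 0.1 nM final; luminescence is taken at baseline and 20 min post-agonist.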
3T3 cytotox – Cytotoxic Profiling in NIH 3T3 Cell Line of Diverse Libraries Using Quantitative High-Throughput Screening. AID 1345082, 2018. 4.3% of 94,000 active. Potency, µM (highest dose often 96.7 µM), usual class: inhibitors. NIH 3T3 viability, CellTiter-Glo ATP luminescence, 48-72 h; also: nearly all actives have a fitted effect of over 55% in size
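Luminescent ATP readout (CellTiter-Glo, 10 min RT) after 48 or 72 hr compound exposure of NIH 3T3 cells seeded at 400 cells/well in 1536-well format; quantitative HTS.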
FLuc inh – Firefly luciferase inhibition profiling of diverse chemical library using quantitative high-throughput screening; AID 1347043, 2019; purified P. pyralis luciferase, luminescence, biochemical; Luciferin 4-monooxygenase (Photinus pyralis), P08659; 2.5% of 76,000 active; Potency, µM (highest dose often 115 µM), actives largely listed as inhibitors; also: nearly all actives have a fitted effect of over 65% in size
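Purified P. pyralis luciferase (10nM final) in 50mM Tris acetate pH 7.5, 10mM Mg acetate, 0.01% Tween-20, 0.05% BSA with 10uM D-luciferin and 10uM ATP. Compounds titrated qHTS. Luminescence imaged on CCD.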
NPR1 antag cnf – Natriuretic polypeptide receptor (hNpr1) antagonism - Confirmation | HEK293 hNpr1 cGMP GloSensor luminescence, ANP-stimulated | Potency, µM (series often up to 57.6 µM), most hits filed as inhibitors | AID 1347044, 2019 | shares compounds with hNpr1 antagonist | 76% of 1,400 active; calls by dose curve; also: nearly all actives have a fitted effect of over 70% in size
NPR2 antag – Natriuretic polypeptide receptor (hNpr2) antagonism - Subtype selectivity assay | shares compounds with hNpr1 antagonist | HEK293 hNpr2 GloSensor cGMP luminescence, CNP-stimulated | Potency, µM (doses to about 57.6 µM), most hits filed as inhibitors | 67% of 1,400 active | AID 1347046, 2019; calls by dose curve; also: nearly all actives have a fitted effect of over 70% in size
FLuc counter – Natriuretic polypeptide receptor (hNpr1) antagonism - Confirmation firefly luciferase (FLuc) inhibition counterscreen | AID 1347047, 2019 | shares compounds with hNpr1 antagonist | purified FLuc enzyme, luminescence, Km substrate | 0.7% of 1,400 active | Potency, µM (highest dose often 57.6 µM), most hits filed as inhibitors
GloSensor ctrl – Natriuretic polypeptide receptor (hNpr1) antagonism - Counterscreen GloSensor control cell line | shares compounds with hNpr1 antagonist | HEK293 GloSensor cGMP, SNP-stimulated, luminescence | Potency, µM (titrated, usually from 57.6 µM), usual class: inhibitors | 69% of 1,400 active | AID 1347051, 2019; calls by dose curve; also: nearly all actives have a fitted effect of over 70% in size
Numbers stand for hits; 0 = inactive; ? = inconclusive; - = not tested or not shown. Unless noted, calls follow the shape of the dose curve; as a rule, active = well fitted curve in the direction sought with a large enough effect; inconclusive = small, poorly fitted or top-dose-only effect, or another doubt; inactive = no such curve, though single readings can be large; an effect the other way counts as inactive or inconclusive.

SMILES | GPT2 inhibitor | HEK cytotox | hNpr1 antagonist | 3T3 cytotox | FLuc inh | NPR1 antag cnf | NPR2 antag | FLuc counter | GloSensor ctrl
O=C(c1ccc2c(c1)OCO2)N1CCCN(c2cc(-c3ccc(Br)cc3)[nH]n2)CC1 | ? | ? | 17.8µM | ? | 0 | 24.3µM | 24.3µM | 0 | 30.6µM
CC(C)(C)CC(=O)N[C@H]1C[C@@H](Cc2cc(CN3CCN(c4ccccc4)CC3)on2)C1(C)C | ? | 25.1µM | 2.82µM | ? | 0 | 3.06µM | 3.43µM | 0 | 2.43µM
CN(Cc1ccncc1)Cc1ccc(-c2ccccc2)cc1 | 0 | 71µM | ? | ? | 0 | 22µM | 28µM | 0 | 18µM
CC(C)NC(=O)N1Cc2ccccc2OC2(CCN(C(=O)c3ccc4[nH]ccc4c3)CC2)C1 | 0 | 0 | - | ? | - | - | - | - | -
O=C(c1ccc(Cl)nc1)N1CCCN(c2nc3ncccc3o2)CC1 | 0 | 0 | 0 | 0 | 0 | - | - | - | -
COc1ccc(F)cc1Nc1cnc2ccc(N(C)Cc3cccnc3)nn12 | ? | 35.5µM | 7.94µM | ? | 0 | 25µM | 25µM | 0 | 17.7µM
COc1ccccc1N1CCN(C(=O)c2noc(-c3ccc(C)cc3)n2)CC1 | 0 | 0 | 0 | ? | 0 | - | - | - | -
CCC(=O)NC[C@@H]1CC[C@H]2C[C@@H]1C2(C)C | 0 | 0 | 0 | 0 | 0 | - | - | - | -
O=C(COc1ccccc1)Nc1ccc(-c2nnc3n2CCCC3)cc1 | 0 | 0 | 0 | 0 | 0 | - | - | - | -
OC1(c2csc(CN3CCOCC3)n2)CCN(Cc2ccc(F)cc2)CC1 | 0 | 0 | 0 | 0 | 0 | - | - | - | -
O=C1[C@@H]2C[C@@H](CN2Cc2ccc(C(F)(F)F)cc2)Oc2ccccc2N1Cc1cccnc1 | 0 | 35.5µM | 0 | ? | 0 | ? | 0 | 0 | 0
CCOc1ccccc1N1CCN(C(=O)CCn2ccn3nc4c(c3c2=O)CCCC4)CC1 | 0 | 0 | ? | 0 | 0 | ? | ? | 0 | 0
Cn1ncc2c(C(=O)NCCc3ccccc3)cc(-c3ccc(C(F)(F)F)cc3)nc21 | - | 0 | - | 0 | - | - | - | - | -
Cc1ccc(C)c(NC(=O)N2CCCC(c3noc(COc4ccccc4)n3)C2)c1 (stereo not given) | 0 | ? | 0 | ? | ? | - | - | - | -
O=C(c1ccc(Cl)cc1)N1CC2(CCN(CC3CC3)CC2)Cc2ccccc21 | 0 | ? | - | ? | - | - | - | - | -
COc1ccc(C(=O)Nc2ccc(-c3noc([C@@H]4CCCN4Cc4ccc(C(F)(F)F)cc4)n3)cn2)cc1 | 0 | ? | 11.2µM | ? | 0 | 10.9µM | 13.7µM | 0 | 9.68µM
CN1CCC(NCC2(COc3ccc(C(F)(F)F)cn3)C[C@@H](O)[C@@H](O)C2)CC1 (stereo not given in full) | ? | 0 | 0 | ? | 0 | - | - | - | -
COc1ccc(OC)c(CN2CCCn3nc(C)c(-c4ccccc4OCc4ccccc4)c32)c1 | 0 | 11.2µM | 7.08µM | 8.91µM | 0 | 13.7µM | 19.3µM | 0 | 12.2µM
CC(C)c1ccc(NC(=O)C2CCN(c3cc(C(F)(F)F)ncn3)CC2)cc1 | 0 | ? | 7.1µM | ? | 0 | 7.7µM | 8.6µM | 0 | 4.8µM
COc1ccc(CC(=O)NC2CCCN(c3cc(-c4ccc(Cl)cc4)[nH]n3)C2)cc1OC (stereo not given) | 0 | 22.4µM | 11.2µM | ? | 0 | 24.3µM | 15.3µM | 0 | 24.3µM
COc1ccccc1CNC(=O)C1CCc2ncc(-c3ccsc3)n2C1 (stereo not given) | 0 | ? | 0 | 0 | 0 | ? | 0 | 0 | 0
COCCOc1ncccc1-c1noc([C@@H]2CCCN2Cc2cccc(C#N)c2)n1 | 0 | ? | 0 | 0 | 0 | - | - | - | -
CC(C)(Oc1nn(CCOc2ccccc2)c2ccccc12)C(=O)Nc1cccnc1 | 0 | ? | 0 | ? | 0 | - | - | - | -
CN(C)c1ccc(C(=O)N[C@H]2CO[C@H]3[C@@H]2OC[C@@H]3n2nnnc2Oc2cccc(N(C)C)c2)cc1 | 0 | ? | 11µM | 0 | 0 | 14µM | 15µM | 0 | 12µM
CC1=C(C(=O)OC(C)C)C(c2ccccc2F)N2C(CC(=O)N3CCCC3)=CSC2=N1 (stereo not given) | 0 | 0 | ? | 0 | 0 | ? | ? | 0 | ?
SMILES | GPT2 inhibitor | HEK cytotox | hNpr1 antagonist | 3T3 cytotox | FLuc inh | NPR1 antag cnf | NPR2 antag | FLuc counter | GloSensor ctrl
CC1=C(C(=O)OC(C)C)C(c2ccccc2C)N2C(CC(=O)NCC3CC3)=CSC2=N1 (stereo not given) | 0 | 10µM | ? | ? | 0 | ? | ? | 0 | ?
C[C@@H](NC(=O)c1ccccc1)c1c(-c2ccc(F)cc2)noc1C(=O)O | 0 | 0 | 0 | 0 | 0 | - | - | - | -
O=C(NCc1ccc2c(c1)OCO2)c1csc(N2CCN(c3ccc(F)cc3)CC2)n1 | 0 | 28µM | 10µM | ? | 0 | 8.6µM | 11µM | 0 | 9.7µM
Cc1ccccc1S(=O)(=O)N1CCCC(CCC(=O)Nc2cccc(Cl)c2)C1 (stereo not given) | 0 | 22.4µM | 11.2µM | ? | 0 | 24.3µM | 27.3µM | 0 | 27.3µM
CN(Cc1cccc2cnccc12)C(=O)c1cc(COc2ccc(F)cc2F)on1 | 0 | ? | 11µM | ? | 0 | 24µM | 22µM | 0 | 19µM
Cc1ccc(-c2nc(C(=O)NCc3ccc(Cl)cc3)no2)cc1 | 0 | 0 | 0 | 0 | 0 | - | - | - | -
Cc1ccc2c(c1)N1C(=O)OC[C@@H]1CCN(C(=O)c1ccccn1)C2 | 0 | 0 | 0 | 0 | 0 | - | - | - | -
Cc1ccccc1CCC1CCCN(C(=O)CCc2ccncc2)C1 (stereo not given) | 0 | ? | 0 | ? | 0 | - | - | - | -
COc1ccc(CNC(=O)c2ccc(Cn3ccn4nc5c(c4c3=O)CCCC5)cc2)cc1OC | 0 | 22.4µM | 11.2µM | ? | 0 | 27.3µM | 24.3µM | 0 | 24.3µM
O=C(CNC(=O)c1cccc(-c2ccc(C(F)(F)F)cc2)c1)NCc1ccc(F)cc1 | 0 | ? | - | ? | - | - | - | - | -
COc1ccc(C(=O)NC2CCN(c3cc(-c4ccc(F)cc4)[nH]n3)CC2)c(C)c1 | 0 | ? | 0 | ? | 0 | ? | ? | 0 | 0
COC(=O)C1=C(C)N=C2SC=C(CC(=O)N3CCC(C)CC3)N2C1c1cccc(OC)c1 (stereo not given) | 0 | 40µM | ? | ? | 0 | ? | 19µM | 0 | 0
Cc1cc(C)c(Nc2ccnc(Nc3ccc(C#N)cc3)n2)c(C)c1 | 0 | - | - | - | - | - | - | - | -
